# Test results published in PMC9838217, “Structure of SALL4 zinc finger domain reveals link between AT-rich DNA binding and Okihiro syndrome”.
# Residue numbers refer to the chain shown, from its start.
# What was measured:
# Experiment in all cases: HT-SELEX; high values mean tight binding
# Settings in all cases: protein: recombinant; vector His6-GST; dsDNA, one strand shown
# SALL4 ZFC4 WT (HT-SELEX) = target: T1, SALL4 ZFC4 WT (HT-SELEX) (Mus musculus, UniProt Q8BX22 870-940)
# T1 sequence: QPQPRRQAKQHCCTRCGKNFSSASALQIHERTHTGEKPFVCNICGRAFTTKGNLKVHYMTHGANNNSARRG
# Procedure, shortened: (§1)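 Purified recombinant mouse SALL4 zinc finger cluster 4 (residues 870–940, 1 µg) was incubated with library DNA (1.5 µg first cycle, 200 ng later) in 100 µl buffer (10 mM Tris–HCl pH 7.5, 50 mM NaCl, poly(dI-dC), DTT) for 10 min at room temperature. Ni2+ bead-captured complexes were washed, PCR-amplified and reselected for up to 6 cycles, in triplicate, then MiSeq-sequenced and scanned for 6-mers. Binding signal is each canonical k-mer's read fraction as fold change versus the initial random library.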
# [1] = target: T2, SALL4 ZFC4 R900W (HT-SELEX) (Mus musculus, UniProt Q8BX22 870-940, R900W)
# T2 sequence: T1 sequence with R31W
# Procedure, shortened: as §1
# [2] = target: T3, SALL4 ZFC4 G921D (HT-SELEX) (Mus musculus, UniProt Q8BX22 870-940, G921D)
# T3 sequence: T1 sequence with G52D
# Procedure, shortened: as §1
Sequence,binding signal (SALL4 ZFC4 WT (HT-SELEX)) [fold-change vs cycle 0],binding signal [1] [fold-change vs cycle 0],binding signal [2] [fold-change vs cycle 0]
CATTAG,1.317 ± 0.00537,1.45 ± 0.0172,1.39 ± 0.0502
ATTTTA,3.12 ± 0.229,2.24 ± 0.131,1.98 ± 0.2
AAACAG,1.101 ± 0.00341,1.27 ± 0.0528,1.23 ± 0.0148
CGTAGA,0.623 ± 0.00876,0.7054 ± 0.00296,0.786 ± 0.024
ACCCTA,0.864 ± 0.0329,0.973 ± 0.0359,0.982 ± 0.053
CCAACG,0.347 ± 0.0246,0.388 ± 0.0249,0.505 ± 0.0781
CGTGTC,0.335 ± 0.0147,0.407 ± 0.0314,0.545 ± 0.0369
CTCCCA,0.474 ± 0.0284,0.569 ± 0.0121,0.655 ± 0.0274
ACCCAT,0.847 ± 0.0456,0.916 ± 0.0414,0.954 ± 0.0193
GGGGAA,0.462 ± 0.0251,0.532 ± 0.0365,0.614 ± 0.0545
CATCAA,1.23 ± 0.0349,1.37 ± 0.0542,1.32 ± 0.0556
ACAGGA,0.851 ± 0.0194,1 ± 0.0486,1.01 ± 0.0583
CTATCA,1.36 ± 0.0524,1.47 ± 0.0491,1.41 ± 0.0867
ACAAAG,1.19 ± 0.0417,1.36 ± 0.0499,1.3 ± 0.0198
CTAGCC,0.314 ± 0.031,0.395 ± 0.0257,0.508 ± 0.064
AGGAAG,0.939 ± 0.0254,1.172 ± 0.0114,1.11 ± 0.034
GTGCTA,0.592 ± 0.0163,0.69 ± 0.007,0.796 ± 0.0354
ATTGTC,1.14 ± 0.0493,1.21 ± 0.0499,1.24 ± 0.0435
AGGGGG,0.323 ± 0.0254,0.375 ± 0.0258,0.443 ± 0.0497
ACTTAA,1.95 ± 0.0715,2.12 ± 0.103,1.85 ± 0.222
GTTTCA,1.26 ± 0.0534,1.32 ± 0.0266,1.31 ± 0.0949

Sequence,binding signal (SALL4 ZFC4 WT (HT-SELEX)) [fold-change vs cycle 0],binding signal [1] [fold-change vs cycle 0],binding signal [2] [fold-change vs cycle 0]
ACAGCT,0.616 ± 0.0411,0.714 ± 0.0328,0.811 ± 0.0395
AGCTTG,0.638 ± 0.0175,0.764 ± 0.0176,0.841 ± 0.049
GCAGTA,0.609 ± 0.0122,0.693 ± 0.0275,0.766 ± 0.032
ACAGGT,0.824 ± 0.0401,0.95 ± 0.0293,0.985 ± 0.0191
TGAACA,1.29 ± 0.0296,1.4 ± 0.0577,1.36 ± 0.0684
GGGTGA,0.483 ± 0.00743,0.541 ± 0.0302,0.632 ± 0.0295
CTGATA,1.39 ± 0.0802,1.44 ± 0.0817,1.36 ± 0.068
AACGTT,1.19 ± 0.0242,1.33 ± 0.0216,1.24 ± 0.0303
CTCTAA,1.25 ± 0.0589,1.39 ± 0.103,1.36 ± 0.0965
AAGAAT,2.15 ± 0.0737,2.2 ± 0.103,1.91 ± 0.167
CATAGC,0.663 ± 0.0317,0.746 ± 0.0368,0.844 ± 0.0408
ATATAG,2.33 ± 0.245,1.9 ± 0.143,1.74 ± 0.201
CCCTAG,0.516 ± 0.0342,0.601 ± 0.0265,0.667 ± 0.029
CCACAA,0.612 ± 0.0144,0.71 ± 0.0271,0.759 ± 0.0161
ACTGTA,1.35 ± 0.031,1.49 ± 0.0592,1.38 ± 0.111
AACCTG,0.802 ± 0.0637,0.917 ± 0.053,0.952 ± 0.0288
AACTCA,1.37 ± 0.0562,1.48 ± 0.0196,1.4 ± 0.113
CTAATA,2.24 ± 0.127,2.01 ± 0.099,1.81 ± 0.144
AGTAGC,0.643 ± 0.0074,0.756 ± 0.0367,0.856 ± 0.0498
GTGAGA,0.859 ± 0.0299,0.971 ± 0.0233,0.986 ± 0.0119
CACCTC,0.511 ± 0.0163,0.563 ± 0.0344,0.689 ± 0.0609
